Screen size: about 5,500 compounds; about 2,000 (36%) were called active. Inconclusive results (about 18%) are left out. Cut-off read from the data, not from the text of the source: active = normalized growth mostly below about 0.91 (no sharp cut-off); inconclusive = no clear call, values can overlap the other calls; inactive = mostly above about 0.92. The list shows a part of the results.
Assay: chemical genetic growth profiling, strain panel (AID 1159580);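 note: tested at 20 µM; growth read once vehicle control cultures reached saturation at 30 °C; 1 = growth at the plate median or of vehicle wells; lower values mean less growth of the strain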
Conditions: growth OD

Measured: normalized growth

COC(=O)c1c(C)cc(OC)cc1O
inactive: S. cerevisiae deletion strains, locus YJR075W, strain HOC1, active compounds read low 0.974 | S. cerevisiae deletion strains, locus YKL009W, strain mrt4, active compounds read low 0.964 | S. cerevisiae deletion strains, locus YKL068W, active compounds read low 0.995 | S. cerevisiae deletion strains, locus YKL085W, strain MDH1 (second series), active compounds read low 0.978 | S. cerevisiae deletion strains, locus YKL085W, strain MDH1, active compounds read low 0.978 | S. cerevisiae deletion strains, locus YKL160W, strain elf1, active compounds read low 0.971 | S. cerevisiae deletion strains, locus YKL190W, strain CNB1, active compounds read low 0.991 | S. cerevisiae deletion strains, locus YKR001C, strain vps1, active compounds read low 0.959 | S. cerevisiae deletion strains, locus YKR026C, strain gcn3, active compounds read low 0.972 | S. cerevisiae deletion strains, locus YKR091W, strain srl3, active compounds read low 0.974 | S. cerevisiae deletion strains, locus YLL001W, strain dnm1, active compounds read low 0.973 | S. cerevisiae deletion strains, locus YLL026W, active compounds read low 0.981 | S. cerevisiae deletion strains, locus YLL041C, strain sdh2, active compounds read low 1 | S. cerevisiae deletion strains, locus YLR027C, strain aat2, active compounds read low 0.967 | S. cerevisiae deletion strains, locus YLR039C, strain RIC1, active compounds read low 0.995 | S. cerevisiae deletion strains, locus YLR058C, strain SHM2, active compounds read low 0.998 | S. cerevisiae deletion strains, locus YLR102C, strain apc9, active compounds read low 0.981 | S. cerevisiae deletion strains, locus YLR113W, strain HOG1, active compounds read low 1.02 | S. cerevisiae deletion strains, locus YLR221C, strain rsa3, active compounds read low 0.959 | S. cerevisiae deletion strains, locus YLR258W, strain gsy2, active compounds read low 0.974 | S. cerevisiae deletion strains, locus YLR262C, strain YPT6 (second series), active compounds read low 1.02 | S. cerevisiae deletion strains, locus YLR262C, strain YPT6, active compounds read low 1.01 | S. cerevisiae deletion strains, locus YLR268W, strain sec22, active compounds read low 0.989 | S. cerevisiae deletion strains, locus YLR320W, strain mms22, active compounds read low 0.947 | S. cerevisiae deletion strains, locus YLR330W, strain CHS5, active compounds read low 0.993 | S. cerevisiae deletion strains, locus YLR342W, strain FKS1 (second series), active compounds read low 1 | S. cerevisiae deletion strains, locus YLR342W, strain FKS1, active compounds read low 0.989 | S. cerevisiae deletion strains, locus YLR357W, strain rsc2, active compounds read low 0.983 | S. cerevisiae deletion strains, locus YLR370C, strain arc18, active compounds read low 0.986 | S. cerevisiae deletion strains, locus YLR371W, strain rom2, active compounds read low 0.989 | S. cerevisiae deletion strains, locus YLR384C, strain iki3, active compounds read low 0.976 | S. cerevisiae deletion strains, locus YLR418C, strain cdc73, active compounds read low 0.941 | S. cerevisiae deletion strains, locus YML016C, strain PPZ1, active compounds read low 0.982 | S. cerevisiae deletion strains, locus YML032C, strain rad52, active compounds read low 0.976 | S. cerevisiae deletion strains, locus YML120C, strain ndi1, active compounds read low 0.988 | S. cerevisiae deletion strains, locus YML124C, strain tub3, active compounds read low 0.984 | S. cerevisiae deletion strains, locus YMR058W, strain fet3, active compounds read low 0.978 | S. cerevisiae deletion strains, locus YMR078C, strain ctf18, active compounds read low 0.981 | S. cerevisiae deletion strains, locus YMR125W, strain sto1, active compounds read low 0.993 | S. cerevisiae deletion strains, locus YMR129W, active compounds read low 0.993 | S. cerevisiae deletion strains, locus YMR205C, strain PFK2, active compounds read low 0.95 | S. cerevisiae deletion strains, locus YMR223W, strain ubp8, active compounds read low 0.971 | S. cerevisiae deletion strains, locus YMR231W, strain pep5, active compounds read low 1 | S. cerevisiae deletion strains, locus YMR263W, strain SAP30, active compounds read low 0.982 | S. cerevisiae deletion strains, locus YMR307W, strain GAS1, active compounds read low 1.03 | S. cerevisiae deletion strains, locus YNL067W, strain RPL9B, active compounds read low 0.994 | S. cerevisiae deletion strains, locus YNL071W, strain lat1, active compounds read low 0.98 | S. cerevisiae deletion strains, locus YNL128W, strain TEP1, active compounds read low 1.01 | S. cerevisiae deletion strains, locus YNL153C, strain GIM3, active compounds read low 0.988 | S. cerevisiae deletion strains, locus YNL183C, strain NPR1, active compounds read low 0.979 | S. cerevisiae deletion strains, locus YNL209W, strain ssb2, active compounds read low 0.999 | S. cerevisiae deletion strains, locus YNL233W, strain BNI4, active compounds read low 0.992 | S. cerevisiae deletion strains, locus YNL248C, strain rpa49, active compounds read low 0.982 | S. cerevisiae deletion strains, locus YNL250W, strain rad50, active compounds read low 0.979 | S. cerevisiae deletion strains, locus YNL271C, strain bni1, active compounds read low 0.978 | S. cerevisiae deletion strains, locus YNL298W, strain CLA4, active compounds read low 0.996 | S. cerevisiae deletion strains, locus YNL307C, strain MCK1, active compounds read low 0.914 | S. cerevisiae deletion strains, locus YNL322C, strain KRE1 (second series), active compounds read low 0.953 | S. cerevisiae deletion strains, locus YNL322C, strain KRE1, active compounds read low 0.997 | S. cerevisiae deletion strains, locus YNR049C, strain mso1, active compounds read low 0.998 | S. cerevisiae deletion strains, locus YNR052C, strain pop2, active compounds read low 1 | S. cerevisiae deletion strains, locus YOL006C, strain TOP1, active compounds read low 0.848 | S. cerevisiae deletion strains, locus YOL012C, strain htz1 0.923 | S. cerevisiae deletion strains, locus YOL147C, strain pex11, active compounds read low 0.978 | S. cerevisiae deletion strains, locus YOR001W, strain rrp6, active compounds read low 0.985 | S. cerevisiae deletion strains, locus YOR061W, strain CKA2, active compounds read low 1.01 | S. cerevisiae deletion strains, locus YOR069W, strain VPS5, active compounds read low 0.995 | S. cerevisiae deletion strains, locus YOR070C, strain gyp1, active compounds read low 0.971 | S. cerevisiae deletion strains, locus YOR080W, strain dia2, active compounds read low 0.982 | S. cerevisiae deletion strains, locus YOR083W, strain WHI5, active compounds read low 0.96 | S. cerevisiae deletion strains, locus YOR106W, strain vam3, active compounds read low 0.978 | S. cerevisiae deletion strains, locus YOR136W, strain idh2, active compounds read low 0.995 | S. cerevisiae deletion strains, locus YOR144C, strain elg1, active compounds read low 0.99 | S. cerevisiae deletion strains, locus YOR184W, strain ser1, active compounds read low 0.922 | S. cerevisiae deletion strains, locus YOR231W, strain MKK1, active compounds read low 1.03 | S. cerevisiae deletion strains, locus YOR265W, strain rbl2, active compounds read low 0.965 | S. cerevisiae deletion strains, locus YOR270C, strain vph1, active compounds read low 0.891 | S. cerevisiae deletion strains, locus YOR290C, strain snf2, active compounds read low 0.977 | S. cerevisiae deletion strains, locus YOR316C, strain cot1, active compounds read low 0.988 | S. cerevisiae deletion strains, locus YPL051W, strain arl3, active compounds read low 0.954 | S. cerevisiae deletion strains, locus YPL055C, strain LGE1, active compounds read low 1 | S. cerevisiae deletion strains, locus YPL078C, strain atp4, active compounds read low 0.917 | S. cerevisiae deletion strains, locus YPL106C, strain sse1, active compounds read low 0.929 | S. cerevisiae deletion strains, locus YPL240C, strain hsp82, active compounds read low 0.974 | S. cerevisiae deletion strains, locus YPL241C, strain CIN2, active compounds read low 0.994 | S. cerevisiae deletion strains, locus YPL256C, strain CLN2, active compounds read low 1.03 | S. cerevisiae deletion strains, locus YPR119W, strain clb2, active compounds read low 0.972 | S. cerevisiae deletion strains, locus YPR141C, strain kar3, active compounds read low 0.98 | S. cerevisiae deletion strains, locus YPR163C, strain tif3, active compounds read low 1 | S. cerevisiae deletion strains, locus YPR167C, strain met16, active compounds read low 0.982 | S. cerevisiae deletion strains, strain wtn01, active compounds read low 0.964 | S. cerevisiae strains, strain wild type, active compounds read low 1

Reference: PubChem BioAssay AID1159580 (chemical genetic matrix, 2015)
